Assay in all cases: NCI-60 one-dose screen, 48 h (100 = growth as untreated, 0 = no growth, -100 = all killed)
For assay [1], the system named is NCI-H23 lung. Particulars: 10 µM unless noted.
Assay [2] has as its system NCI-H226 lung. Particulars: 10 µM unless noted.
Assay [3] has as its system NCI-H322M lung. Particulars: 10 µM unless noted.
The subject of assay [4] is HOP-62 NSCLC. Particulars: 10 µM unless noted.
The subject of assay [5] is NCI-H460 lung. Particulars: 10 µM unless noted.
The test system of assay [6] is HOP-92 NSCLC. Particulars: 10 µM unless noted.
Assay [7] concerns NCI-H522 lung. The settings on record: 10 µM unless noted.
Assay [8] deals with A549/ATCC NSCLC. The settings on record: 10 µM unless noted.
Assay [9] concerns 786-0 renal. Particulars: 10 µM unless noted.
In assay [10] the test system is COLO 205 colon. The settings on record: 10 µM unless noted.
The subject of assay [11] is DU-145 prostate. Particulars: 10 µM unless noted.
For assay [12], the system named is K-562 leukemia. The settings on record: 10 µM unless noted.
Assay [13] has as its system MALME-3M melanoma. The settings on record: 10 µM unless noted.
For assay [14], the system named is MDA-MB-231 breast. Particulars: 10 µM unless noted.
Assay [15] relates to RXF 393 renal. Particulars: 10 µM unless noted.
Assay [16] concerns SF-268 CNS. Particulars: 10 µM unless noted.
Assay [17] concerns SF-295 CNS. The settings on record: 10 µM unless noted.
Assay [18] has as its system SF-539 CNS. The settings on record: 10 µM unless noted.
Assay [19] has as its system UACC-257 melanoma. The settings on record: 10 µM.
For assay [20], the system named is M14 melanoma. The settings on record: 10 µM unless noted.

This is part of a sample that, as a whole, favours compounds with a hit. Of some 83,000 tested, about 20% had one in any assay.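 Plates (96-well) were seeded with cells, treated with compound at one concentration, and incubated for 48 hours before percent growth was determined.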 Unmarked numbers belong to inactive results. Activity calls are given as the source filed them. How the source made its calls: active means growth percent below 10; inactive means the rest.

Turning to `N#Cc1c(-c2cccs2)cc(-c2cnccn2)nc1SCC(=O)NNC(=S)Nc1ccc(F)cc1`, the growth in assay [1] was 108%; in [2], 117%; in assay [3] it was 97.3%; in [4] it was 106%; in assay [5], 105%; in [6] it was 112%. Further, the growth is 95.5% in assay [7]; 100% in assay [8]; 99.3% in assay [9]; 112% in assay [10]; 109% in assay [11]; 92.2% in assay [12]. The growth in assay [13] was 127%; in [14] it was 94.5%; in assay [15], 141%; in assay [16] it was 106%; in [17], 106%; in assay [18], 98.1%. Also, the growth in assay [19] is 112%; in assay [20] it was 104%.

For the compound `CS(=O)(=O)c1ccc2c(c1)c1c(n2Cc2ccc(Cl)cc2)CCCC1`, the growth in assay [1] is 73.5%; in assay [2] it was 80.1%; in assay [3] it was 87.7%; in [4], 75.8%; in assay [5], 71.6%; in assay [6], 65.7%. In addition, the growth is 13.7% in [7]; 64.5% in [8]; 83.5% in assay [9]; 83.3% in [10]; 86.7% in assay [11]; 32.6% in [12]. Moreover, the growth in [13] was 74.4%; in assay [14], 66.1%; in assay [15], 73.4%; in [16], 86.6%; in assay [17], 67%; in assay [18] it was 81.1%. The growth in assay [19] was 92.1%; in assay [20], 75.6%.

On to `O=C(Nc1ccc(Cl)cc1)Nc1nc2ccc([N+](=O)[O-])cc2s1`, for which the growth in [1] is -45.5% (active); in assay [2] it was -15% (active); in assay [3] it was 2.65% (active); in [4], -33.5% (active); in [5], -9.27% (active); in assay [6] it was -25.9% (active). Also, the growth in [7] was -21.3% (active); in assay [8], 1.71% (active); in assay [9] it was 5.56% (active); in assay [10] it was -62.6% (active); in assay [11], 14%; in assay [12], 1.43% (active). The growth is -21.3% (active) in [13]; -17.5% (active) in [14]; -37.2% (active) in [15]; 7.98% (active) in [16]; -57.9% (active) in [17]; -22.3% (active) in assay [18]. In addition, the growth is -32.6% (active) in assay [19] and -20.4% (active) in assay [20].

Consider `Oc1ccc(CSc2nnc(-c3ccc(Oc4ccccc4)cc3)n2-c2ccccc2)c2cccnc12`, for which the growth in [1] is 21.3%; in [2] it was 18.9%; in [3] it was 18.3%; in assay [4], 15%; in [5], 0.254% (active); in [6] it was 10.5%. Also, the growth in assay [7] is 15%; in assay [8], 11.8%; in assay [9], 21.6%; in assay [10], 27.7%; in assay [11], 26.5%; in assay [12], 15.3%. Also, the growth in assay [13] was 11.9%; in assay [14] it was 35.8%; in assay [15], 21.5%; in [16] it was 22.3%; in assay [17] it was 0.102% (active); in assay [18], 2.32% (active). Besides, the growth was 0.403% (active) in [19] and -4.33% (active) in assay [20].

Take `COC(=O)Nc1ccc(-c2nc(-c3cccc(O)c3)c(-c3ccnc(Br)c3)[nH]2)cc1`: the growth was 67.2% in [1]; 63.8% in [2]; 68.4% in [3]; 64.7% in assay [4]; 26.8% in assay [5]; 51.5% in assay [6]. Moreover, the growth in assay [7] was 56%; in assay [8], 62.2%; in assay [9] it was 34.6%; in [10] it was 95.4%; in assay [11], 62.1%; in assay [12], 27.9%. Also, the growth is 54.1% in [13]; 56.6% in [14]; -4.89% (active) in [15]; 72.6% in assay [16]; 27.8% in assay [17]; 52.6% in assay [18]. The growth in assay [19] was 58.5%; in assay [20] it was 48.9%.

For the compound `O=C1c2c(c3c4cc(Br)ccc4[nH]c3c3ccc4ccccc4c23)C(=O)N1CCN1CCCCC1`, the growth in assay [1] was 37.8%; in assay [2], 69.2%; in assay [3] it was 78%; in assay [4], 33.8%; in assay [5], -67.7% (active); in assay [6], 51.3%. The growth in assay [7] was 68%; in [8], 7.63% (active); in [9], -84.2% (active); in [10] it was 61.7%; in [11] it was 22.9%; in assay [12], -50.3% (active). The growth in assay [13] is 68.1%; in [14], 77.7%; in assay [15], 59.5%; in assay [16] it was 38.4%; in assay [17], 23.7%; in [18], 38.7%. The growth was 93% in [19] and 20% in assay [20].

Regarding `CN1CCN(c2nc(-c3csc(-c4ccncc4)n3)cc3ccccc23)CC1`, the growth was 71.8% in assay [1]; 98.1% in assay [2]; 82.1% in assay [3]; 85% in assay [4]; 78.2% in assay [5]; 15.3% in assay [6]. For the same compound, the growth in [7] was 55.7%; in assay [8], 71.1%; in assay [9], 65.7%; in assay [10], 39.6%; in [11] it was 65.3%; in assay [12] it was 11%. In addition, the growth in assay [13] was 30.7%; in assay [14] it was 63%; in assay [15], -26.5% (active); in assay [16], 72.8%; in [17] it was 45.8%; in assay [18], 52.6%. Also, the growth in [19] was -1.71% (active); in assay [20], -18.5% (active).

(Values after PubChem BioAssay (NCI).)
